Data: the supplement of paper PMC9694430

Legend:
Test in all cases: thermal shift delta Tm vs DMSO control; higher = stronger stabilization (binding)
Settings in all cases: 12.5 µM; protein concentration 2 µM
[1] = tested on: LOC_OS01G01410-cb001
Summary of the method: (§1)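 Thermal shift values come from differential scanning fluorimetry on purified rice kinase domains made in E. coli, with melting temperatures obtained from Boltzmann fits. Samples of 19.5 μl held 2 μM kinase, 100 mM potassium phosphate pH 7.5, 150 mM NaCl, 10% glycerol, 5 × SYPRO Orange and compound in DMSO, and were heated from 25°C to 95°C at 0.05°C/s. Each shift is a triplicate mean relative to the DMSO-only protein sample.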

[2] = tested on: LOC_OS01G02750-cb003
Summary of the method: as §1

[3] = tested on: LOC_OS01G10900-cb004
Summary of the method: as §1

[4] = tested on: LOC_OS01G13800-cb001
Summary of the method: as §1

[5] = tested on: LOC_OS01G14860-cb001
Summary of the method: as §1

[6] = tested on: LOC_OS01G21960-cb002
Summary of the method: as §1

[7] = tested on: LOC_OS01G39600-cb002
Summary of the method: as §1

[8] = tested on: LOC_OS01G48390-cb002
Summary of the method: as §1

[9] = tested on: LOC_OS01G51400-cb002
Summary of the method: as §1

[10] = tested on: T1, LOC_OS01G52050-cb004
T1 sequence (whole entry): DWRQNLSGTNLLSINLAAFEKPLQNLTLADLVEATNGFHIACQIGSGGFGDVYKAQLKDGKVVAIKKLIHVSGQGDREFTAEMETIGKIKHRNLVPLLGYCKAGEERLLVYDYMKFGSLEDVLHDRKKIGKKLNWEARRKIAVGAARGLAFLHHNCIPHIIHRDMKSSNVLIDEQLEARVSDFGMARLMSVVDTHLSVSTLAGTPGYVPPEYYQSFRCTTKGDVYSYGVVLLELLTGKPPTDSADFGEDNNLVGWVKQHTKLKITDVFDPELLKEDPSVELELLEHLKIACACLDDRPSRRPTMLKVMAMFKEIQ
Summary of the method: as §1

[11] = tested on: LOC_OS01G57100-cb003
Summary of the method: as §1

[12] = tested on: LOC_OS01G60330-cb001
Summary of the method: as §1

[13] = tested on: LOC_OS01G60700-cb002
Summary of the method: as §1

[14] = tested on: LOC_OS01G63280-cb003
Summary of the method: as §1

[15] = tested on: LOC_OS01G67340-cb003
Summary of the method: as §1

[16] = tested on: LOC_OS01G70970-cb002
Summary of the method: as §1

[17] = tested on: LOC_OS02G07810-cb001
Summary of the method: as §1

[18] = tested on: LOC_OS02G08530-cb003
Summary of the method: as §1

[19] = tested on: LOC_OS02G14120-cb001
Summary of the method: as §1

[20] = tested on: LOC_OS02G17970-cb001
Summary of the method: as §1
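Further: purified Escherichia coli-expressed rice kinase domain construct.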

| Compound | thermal shift delta Tm [1] [°C] | thermal shift delta Tm [2] [°C] | thermal shift delta Tm [3] [°C] | thermal shift delta Tm [4] [°C] | thermal shift delta Tm [5] [°C] | thermal shift delta Tm [6] [°C] | thermal shift delta Tm [7] [°C] | thermal shift delta Tm [8] [°C] | thermal shift delta Tm [9] [°C] | thermal shift delta Tm [10] [°C] | thermal shift delta Tm [11] [°C] | thermal shift delta Tm [12] [°C] | thermal shift delta Tm [13] [°C] | thermal shift delta Tm [14] [°C] | thermal shift delta Tm [15] [°C] | thermal shift delta Tm [16] [°C] | thermal shift delta Tm [17] [°C] | thermal shift delta Tm [18] [°C] | thermal shift delta Tm [19] [°C] | thermal shift delta Tm [20] [°C] |
| --- | --- | --- | --- | --- | --- | --- | --- | --- | --- | --- | --- | --- | --- | --- | --- | --- | --- | --- | --- | --- |
| Cc1cc(Nc2cc(CN3CCOCC3)c3nc(C)c(Cc4ccc(Cl)cc4F)n3n2)n[nH]1 | 2.97 | 3.19 | 1.89 | -0.62 | 7.26 | 2.02 | 2.41 | 5.72 | -0.5 | 1.05 | 0.41 | 3.94 | -0.8 | 0.12 | 1.73 | 1.25 | 0.19 | 0.8 | 8.86 | -0.03 |
| CC(C)(C)Cn1c(N)nc2ccc(-c3[nH]c(C(C)(C)C)nc3-c3ccc(F)cc3)nc21 | 0.51 | -0.68 | 0 | -0.49 | -0.02 | -0.11 | -0.5 | 1.19 | -0.1 | -0.09 | -3.53 | -0.79 | 0.1 | -0.16 | 0.92 | -0.04 | -0.18 | 0.38 | -1.12 | -0.24 |
| CNC(=O)c1ccc(Nc2ncc(C(F)(F)F)c(NCc3nccnc3N(C)S(C)(=O)=O)n2)cc1 | 1.64 | 3.47 | 1.96 | -0.3 | 7.22 | 2.6 | 5.05 | 3.16 | 0.96 | 6.78 | 0.61 | 2.42 | 1.41 | 0.96 | 1.45 | 7.62 | 0.24 | 2.72 | 6.02 | 0.65 |
| CCN(CC)CCCC(C)Nc1ccnc2cc(Cl)ccc12 (stereo not given) [Chloroquine Phosphate] | 0.08 | 1.04 | 0.14 | 0.44 | 0.13 | 0.63 | -0.06 | -0.02 | 0 | -0.11 | 0.41 | 0.19 | 0.9 | -0.08 | 0.32 | -0.07 | 0.25 | 0.31 | 0.87 | -0.06 |
| CC(C)(CCCCCC(O)CCCCCC(C)(C)C(=O)O)C(=O)O | 0.55 | 0.54 | 0.09 | 0.41 | -0.23 | 0.39 | -0.54 | 0.29 | 0.29 | 0.02 | -0.51 | 1.18 | 0.87 | -0.01 | 0.52 | 0.21 | 0.4 | 0.32 | 0.05 | 0.59 |
